# Bioassay records (PubChem)
# Shiga toxin inh = blocks Shiga toxin action in Vero cells; Vero cells, Shiga toxin protein synthesis inhibition reporter; 290,000 tested, 9.2% active; inhibition, % at 38.7 µM; in the data active = inhibition mostly above about 28%, no sharp cut-off; inactive = mostly below about 43%; also: 0% is about no effect
# CHX counter = affects cycloheximide protein synthesis inhibition readout, counter-screen. cell reporter, cycloheximide protein synthesis inhibition counterscreen. 300,000 tested, 12% active. max response, %; in the data active = max response mostly above about 13%, no sharp cut-off; inactive = mostly below about 14%; also: read at 38.3 µM for the half of the compounds with a filed dose; 0% is about no effect
# Giardia FBPA inh = Giardia lamblia aldolase inhibition; A8B2U2; purified Giardia FBPA; Potency, µM (titrated, usually from 59.6 µM), for inactives: top-dose activity, negative = inhibition, usual class: inhibitors; 290,000 tested, 0.71% active; AID 2451; also: potency is read from the fitted curve at half-maximal effect; % is scaled to controls: 0 for no effect and ±100 for the full control effect; nearly all actives have a fitted effect of over 55% in size
# Target sequence (A8B2U2 whole entry, looked up): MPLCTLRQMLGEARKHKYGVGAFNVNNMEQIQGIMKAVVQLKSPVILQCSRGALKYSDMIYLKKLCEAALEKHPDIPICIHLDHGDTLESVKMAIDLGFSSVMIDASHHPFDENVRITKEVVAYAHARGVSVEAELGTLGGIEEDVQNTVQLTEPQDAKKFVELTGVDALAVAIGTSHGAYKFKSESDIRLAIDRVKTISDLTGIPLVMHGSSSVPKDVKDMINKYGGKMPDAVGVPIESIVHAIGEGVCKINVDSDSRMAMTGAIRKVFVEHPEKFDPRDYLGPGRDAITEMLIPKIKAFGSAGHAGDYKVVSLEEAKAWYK
#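 Giardia FBPA (40 nM reagent) was preincubated 10 min at RT with compound (up to 57.5 uM final), then substrate plus GAPDH/TPI/NAD/arsenate coupling system with diaphorase/resazurin was added; resorufin fluorescence (525/598 nm) was read after 20 min.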
# TbPYK inhibitor = blocks Trypanosoma brucei pyruvate kinase; TbPYK enzyme, Kinase-Glo Plus ATP luminescence, 45 min; Potency, µM (titrated, usually from 76.8 µM), for the others: top-dose activity, negative = inhibition, most hits filed as inhibitors; 410,000 tested, 0.12% active; also: potency is read from the fitted curve at half-maximal effect; % is scaled to controls: 0 for no effect and ±100 for the full control effect; nearly all actives have a fitted effect of over 50% in size
#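 Activity of T. brucei pyruvate kinase was followed by Kinase-Glo Plus luminescence after the enzyme reacted 45 min at room temperature with 130 uM ADP (final) and substrate. Test compounds were added before ADP at multiple concentrations.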
# Sm TGR block = S. mansoni TGR enzyme inhibition. Potency, µM (titrated, usually from 114 µM), inactives show at the highest dose activity change, negative = inhibition, hits mostly inhibitors. Q962Y6. purified TGR, DTNB reduction, TNB absorbance 405 nm. 360,000 tested, 3% active; also: potency is read from the fitted curve at half-maximal effect; % is scaled to controls: 0 for no effect and ±100 for the full control effect; nearly all actives have a fitted effect of over 60% in size
#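 TGR 20 nM + NADPH 100 uM (dispensed conc.), cpd preinc 15 min RT; start with NADPH (500 uM addition) then DTNB (15 mM addition). Kinetic TNB absorbance, 405 nm filter. Four-parameter Hill fit across titration.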
# LmPK inh = blocks Leishmania mexicana pyruvate kinase activity; 290,000 tested, 0.37% active; purified LmPK, Kinase-Glo ATP luminescence, 1 h; Potency, µM (series often up to 57.5 µM), without a hit: at the highest dose activity change, negative = inhibition, hits mostly inhibitors; AID 1721; Q27686; also: potency is read from the fitted curve at half-maximal effect; % is scaled to controls: 0 for no effect and ±100 for the full control effect
#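 qHTS format; LmPK 0.1 nM; substrates PEP 0.5 mM and ADP 0.1 mM. One-hour room-temperature incubation, then coupled luciferase luminescence; 0.5 nM enzyme wells mark activation.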
# Starred values were filed as active, the others as inactive; i = inactive; u = inconclusive; x = not tested or not shown; + = active, no number; [ ] = dose if it differs, or a comment. The entries come from a sample that favours hits as a whole. Unless noted, calls follow the shape of the dose curve; as a rule, active = well fitted curve in the direction sought with a large enough effect; inconclusive = small, poorly fitted or top-dose-only effect, or another doubt; inactive = no such curve, though single readings can be large; an effect the other way counts as inactive or inconclusive.
SMILES,Shiga toxin inh,CHX counter,Giardia FBPA inh,TbPYK inhibitor,Sm TGR block,LmPK inh
CCc1ccc(C(=O)Nc2cc(C)on2)o1,88.6*,25.2,8.0%,5.8%,-3.5%,-4.5%
COC(=O)c1sc(SC)nc1N,33.6,10.8,2.1%,-3.5%,6.7%,-9.5%
COc1ccccc1-c1ccc(/C=C2\C=CC(=O)O2)o1,92.5*,44.9*,-5.7%,-5.5%,14.1µM*,-6.4%
COc1ccc([C@]23Cc4ccccc4C(O2)c2c(c4ccc(OC)cc4oc2=O)O3)cc1,+,37.8*,-5.4%[12.9 µM],x,u,-10.1%[11.5 µM]
Cc1ccc(-n2ncc3ccccc3c2=O)cc1Cl,113.5*,38.2*,-2.7%,-0.3%,7.2%,-10.2%
O=C(NC1(C(F)(F)F)Oc2ccc(Cl)cc2O1)N1CCC2(CC1)OCCO2 (stereo not drawn),-5.8,-1.8,u,0.2%,44.7µM*,-0.5%
CNc1cc([N+](=O)[O-])ccc1OCc1ccccc1,89.5*,27.2*,-24.7%,-5.0%,2.9%,1.3%
O=C1OC2(CCCCC2)CC2=C1C1O[C@](CCCCN3C(=O)c4ccccc4C3=O)(Cc3ccccc31)O2,i,-5.1,2.1%[12.9 µM],x,u,-4.6%[11.5 µM]
Cc1ccc(OCC(=O)Nc2ccc3c(c2)OCO3)cc1C,28.9*,25.4*,0.0%,4.0%,2.3%,-7.6%
Nc1cc(N)nc(SCC(=O)c2ccccc2)n1,11.9,40.0*,2.5%,3.3%,u,-4.2%
CCCCOc1ccc(-c2nnn(CC(=O)NCc3ccco3)n2)cc1,68.9*,30.8*,12.3%,1.8%,-5.9%,0.2%
Nc1ccn([C@@H]2O[C@H](CNCc3ccc(-c4cc(C(F)(F)F)ccc4Cl)o3)[C@@H](O)[C@H]2O)c(=O)n1,x,x,x,-3.1%,x,x
Cc1nn(-c2ccccc2)c(Cl)c1/C=N/NC(=O)c1ccc(NS(=O)(=O)c2cccs2)cc1,32.2,20.0*,4.5%,x,x,-3.3%
COc1ccc(Cl)cc1-n1c(C)ccc1C,15.7,-2.4,-5.4%,-6.6%,50.1µM*,-0.4%
[O-]/[N+](=C/c1ccc(F)cc1)c1ccc(Cl)cc1,53.4,54.4*,-16.5%,-5.8%,-25.3%,-8.9%
S=C(Nc1ccccc1)N1CCOCCOCCN(C(=S)Nc2ccccc2)CCOCCOCC1,-3.0,-2.2,-4.9%,-20.9%,0.8%,2.1%
CCOc1ccc(CNC2CCCCCCC2)cc1OC,-14.7,-3.1,u,-0.9%,-5.6%,1.5%
Cc1nc(NC(=O)c2ccco2)sc1C(=O)O,13.2,-6.6,-5.7%,25.1µM*,-10.4%,25.1µM*
COc1ccc(-c2nnc(-c3ccc(F)cc3)o2)cc1,90.0*,47.7*,4.4%,4.8%,4.3%,-0.3%
O=C(O)c1ccc(/C=C/c2nc3ccccc3c(=O)n2-c2ccc(Br)cc2)cc1,-11.5,-2.2,4.0%,0.5%,6.3%,8.9%
CSc1nc(NCC(C)C)c2c3c(sc2n1)CN(C)CC3,-10.2,-0.4,-8.4%,4.7%,-29.6%,1.2%
COC(=O)c1nnc(C(=O)NCc2ccccc2)c2[nH]c3ccccc3c12,x,x,-1.2%,x,x,x
c1ccc(SCCN2CCN(c3ccccc3)CC2)cc1,44.9,12.8*,-19.9%,4.3%,-11.0%,-5.0%
COc1ccccc1N1C(=O)C=C(Sc2nc(C)cc(C)n2)C1=O,5.8,-0.5,-22.0%,5.01µM*,1µM*,u
Cc1ccc(NC(=O)CSCC(=O)N(CCC(C)C)c2c(N)n(Cc3ccccc3)c(=O)[nH]c2=O)cc1,x,x,x,-0.4%,-2.6%,x
SMILES,Shiga toxin inh,CHX counter,Giardia FBPA inh,TbPYK inhibitor,Sm TGR block,LmPK inh
O=C(CSc1nnc(-c2ccccc2)o1)N1CCCCC1,90.2*,18.0*,6.8%,1.0%,2.2%,-3.0%
Cc1noc(C)c1NC(=O)Nc1ccc2c(c1)C(=O)N([C@H](C)CO)C[C@H](C)[C@@H](CN(C)S(=O)(=O)c1cccs1)O2,x,x,x,3.8%,x,x
COc1ccc(NC(=O)c2cccn2-c2nnc(N3CCCCC3)s2)cc1,31.9,18.6,x,4.7%,1.9%,x
O=C(NCCc1nc2ccccc2[nH]1)c1cccc(Br)c1,-2.6,-2.4,7.4%,-0.9%,-4.1%,2.7%
CN(C)c1ncnc2sc(-c3ccccc3)cc12,40.4,16.2*,x,0.0%,-1.4%,2.6%
CC(=O)N1CCC2(CC1)OC(=O)C(C)=C2C(=O)Nc1cc(C)ccc1C,x,x,x,1.1%[15.4 µM],-0.8%,x
O=C(O)CCc1ccc(-c2cccs2)n1NC(=O)c1ccc(O)cc1,22.4,1.9,14.9%,-6.0%,-35.8%,4.4%
O=C(NCC1CCCO1)c1ccc(/C=N/O)nc1 (stereo not drawn),-9.6,-3.5,-9.4%,u,-0.5%,2.9%
CCCCNC(=O)CCn1c(=O)c2ccccc2n(Cc2ccccc2C#N)c1=O,x,x,x,-2.7%,5.4%,x
O=C(N/N=C/c1ccc(COc2ccc(Br)cc2)o1)c1ccco1,+,21.8,0.1%,3.4%,0.7%,4.6%
Nc1nonc1C(=O)N/N=C/c1ccncc1,25.3,13.7,7.7%,1.7%,-1.5%,-23.0%
CC(C)(C)c1cc(-c2nc(N)nc(N)n2)cc(C(C)(C)C)c1,-8.5,-1.4,-0.6%,-5.7%,-8.5%,-0.3%
Cc1nc2ncccn2c1-c1csc(Nc2ccccc2)n1,21.5,13.3,-16.6%,5.5%,-16.1%,0.8%
CCN(CC)c1ccc(/C=N/NC(=O)Nc2nonc2N)cc1,65.5*,56.6*,-8.1%,7.4%,-9.4%,-1.0%
NC(CC(=O)Nc1ccc(Oc2cc(F)c(F)cc2Br)cc1)C(=O)O (stereo not drawn),-4.4,-4.4,u,x,x,x
Cc1ccc(C(=O)Nc2nc(-c3ccccn3)cs2)cc1S(=O)(=O)N1CCOCC1,x,x,x,u,0.1%,x
Cn1nc(C(F)(F)F)cc1-c1ccc(S(N)(=O)=O)s1,67.8*,38.3*,1.7%,4.9%,-6.1%,2.2%
O=C(COc1ccccc1Cl)Nc1ccc(-c2nc3ccccc3s2)cc1,31.3,37.5*,x,-3.8%,6.6%,x
O=C(NNC(=O)c1ccccc1-n1cccc1)c1ccc(Cl)nc1,x,x,x,-2.0%,-22.1%,x
COc1cccc(/C=N/NC(=O)C(=O)N2CCCC2)c1OC,-15.1,0.8,4.9%,-6.1%,-8.5%,-3.6%
Cc1ccccc1P(=O)(c1ccccc1)c1ccccc1C,x,x,x,-5.7%,x,x
COc1ccc(CC(=O)Cc2ccc(OC)c(OC)c2)cc1OC,x,x,x,4.1%,x,x
